This is one part of a sample in which hits are shown more often than they occur.
HT1080-NT tox – qHTS for induction of synthetic lethality in tumor cells producing 2HG: qHTS for the HT-1080-NT fibrosarcoma cell line; HT-1080-NT fibrosarcoma viability, CellTiter-Glo ATP luminescence, 48 h; Potency, µM (series often up to 46.1 µM), for the others: at the highest dose activity, negative = less viability, usual class: cytotoxic; hit rate 1.6% among 360,000;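 also: NT is the 2HG producing partner of a matched IDH1 knockdown line; potency is read from the fitted curve at half-maximal effect; 0% = DMSO-treated cells and -100% = media-only wells without cells; nearly all actives have a fitted effect of over 55% in size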
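Compounds were tested in concentration-response format on HT-1080-NT cells for 48 hours at 37 degrees C. Cell viability came from CellTiter-Glo luminescence; curves were classified by r2, response magnitude and activity.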
TDP1 cell noCPT – qHTS for Inhibitors of human tyrosyl-DNA phosphodiesterase 1 (TDP1): qHTS in cells in absence of CPT. DT40 Tdp1-/- hTDP1 cells, no CPT, ATP luminescence, 48 h. Potency, µM (titrated, usually from 46.2 µM), without a hit: at the top dose activity change, negative = growth inhibition, hits mostly inhibitors. hit rate 15% among 420,000; also: potency is read from the fitted curve at half-maximal effect; nearly all actives have a fitted effect of over 55% in size
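Compound effects on proliferation are scored in DT40 Tdp1-/-;hTDP1 cells in the absence of CPT. ATP levels (CellTiter-Glo luminescence) are recorded after a ≥48 hr, 37 °C incubation.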
TDP1 cell CPT – qHTS for Inhibitors of human tyrosyl-DNA phosphodiesterase 1 (TDP1): qHTS in cells in presence of CPT; chicken DT40 Tdp1-/-;hTDP1 cells + 20 nM CPT, ATP luminescence, 48 h; Potency, µM (highest dose often 46.2 µM), without a hit: top-dose activity change, negative = growth inhibition, actives largely listed as inhibitors; hit rate 12% among 420,000; AID 686979, 2013; also: potency is read from the fitted curve at half-maximal effect; nearly all actives have a fitted effect of over 55% in size
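Cell growth measured by CellTiter-Glo luminescence after a minimum 48 h, 37 C compound exposure with 20 nM CPT in Tdp1-knockout DT40 cells stably expressing hTDP1, seeded 400/well; qHTS titration format.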
HT1080 IDH1KD tx – qHTS for induction of synthetic lethality in tumor cells producing 2HG: qHTS for the HT-1080-IDH1KD cell line; AID 686971, 2013; Potency, µM (doses to about 46.1 µM), without a hit: at the highest dose activity, negative = toxicity, actives largely listed as cytotoxic; HT-1080 IDH1 knockdown viability, ATP luminescence, 48 h; hit rate 2% among 360,000;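 also: potency is read from the fitted curve at half-maximal effect; 0% = DMSO wells and -100% = cell-free medium wells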
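Using the IDH1-knockdown HT-1080 line run in the same batch and compound series as the NT line, viability after 48 h at 37 °C was determined by CellTiter-Glo luminescence and expressed as % activity.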
12-LOX inh – Primary qHTS assay for inhibitors of human arachidonate 12S-lipoxygenase (ALOX12): Round 2; purified 12hLO, xylenol orange hydroperoxide absorbance; hit rate 1.1% among 580,000; Potency, µM (doses to about 108 µM), for inactives: at the top dose activity change, negative = inhibition, most hits filed as inhibitors; also: potency is read from the fitted curve at half-maximal effect
Target sequence (P18054 whole entry, looked up): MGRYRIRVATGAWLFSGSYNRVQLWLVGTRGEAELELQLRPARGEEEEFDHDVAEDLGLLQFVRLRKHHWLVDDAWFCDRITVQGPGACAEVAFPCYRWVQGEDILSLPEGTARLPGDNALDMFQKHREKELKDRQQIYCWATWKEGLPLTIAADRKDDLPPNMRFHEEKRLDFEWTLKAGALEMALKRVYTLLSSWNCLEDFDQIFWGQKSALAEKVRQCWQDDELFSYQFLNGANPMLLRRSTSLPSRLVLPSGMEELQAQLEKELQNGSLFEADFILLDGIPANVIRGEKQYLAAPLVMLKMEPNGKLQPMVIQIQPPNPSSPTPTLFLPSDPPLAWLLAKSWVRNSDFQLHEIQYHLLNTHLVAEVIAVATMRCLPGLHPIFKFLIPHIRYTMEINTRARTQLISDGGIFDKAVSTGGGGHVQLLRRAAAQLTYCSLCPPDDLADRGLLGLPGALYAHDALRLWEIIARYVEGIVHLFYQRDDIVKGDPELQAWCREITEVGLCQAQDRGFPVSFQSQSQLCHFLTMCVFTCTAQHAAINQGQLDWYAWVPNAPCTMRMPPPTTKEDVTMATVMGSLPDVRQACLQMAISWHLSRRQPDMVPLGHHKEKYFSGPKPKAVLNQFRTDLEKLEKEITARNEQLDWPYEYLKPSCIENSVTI
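Purified human 12hLO (150 nM final) in 25 mM Hepes, 0.01% Triton X-100, pH 7.0 was preincubated 15 min at room temperature with compound. Then 40 uM arachidonic acid was added, 30 min. Hydroperoxide was read by Fe-XO absorbance ratio 573/405 nm.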
IL1B secr inh – qHTS for Inhibitors of Inflammasome Signaling: IL-1-beta AlphaLISA Primary Screen; THP-1 LPS/ATP IL-1B secretion, AlphaLISA, 16 h; hits give low values; activity change, % at 57.5 µM; hit rate 4.7% among 360,000; AID 743279, 2014; in the data active = activity change below about -50%; inconclusive = mostly about -30% to -49%
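Secreted IL-1B measured by AlphaLISA bead assay after 16 h compound exposure of THP-1 cells; compounds (final up to 57.5 uM) added 1 h before LPS (250 ng/mL) and ATP (1.25 mM) stimulation; lower signal means less secretion.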
Active calls of the source: *; ? = inconclusive; nt = not tested or not shown; [ ] = remark or other dose. Unless noted, calls follow the shape of the dose curve; as a rule, active = well fitted curve in the direction sought with a large enough effect; inconclusive = small, poorly fitted or top-dose-only effect, or another doubt; inactive = no such curve, though single readings can be large; an effect the other way counts as inactive or inconclusive. Unless noted, % is scaled to controls: 0 for no effect and ±100 for the full control effect.

SMILES | HT1080-NT tox | TDP1 cell noCPT | TDP1 cell CPT | HT1080 IDH1KD tx | 12-LOX inh | IL1B secr inh
Cc1cccc(-c2ccc3c(c2)C(=O)N2CC[C@H](NC(=O)c4cccs4)C[C@H]2C(=O)N3)c1C | nt | nt | nt | nt | 20% | nt
O=C(Nc1ccc(Cl)cc1C(F)(F)F)c1ccc(Cl)cc1Cl | nt | nt | nt | nt | 25% | nt
Cc1c(C(=O)N2CCCC2)sc(NC(=O)c2cccc(Cl)c2)c1C#N | -26% | 26µM* | ? | -3% | -26% | -1
O=C(/C=C/c1cccs1)c1cc(Br)ccc1OC(=O)N1CCOCC1 | 21µM* | ? | ? | ? | 0% | -98*
Cc1cccc(N2CCN(C(=O)c3ccc4c(c3)N(Cc3cccc(Cl)c3)C(=O)c3ccccc3S4=O)CC2)c1C (centres undefined) | nt | 5.2µM* | 3.7µM* | nt | -24% | nt
Cc1ccc(S(=O)(=O)N2CCCCC2CCNC(=O)C(=O)NC2CC2)cc1 (centres undefined) | -3% | ? | ? | 0% | -16% | 0
CCN1CCN(CCCNC(=O)c2cnn(-c3ccc(C)cc3)c2C2CCN(C(=O)OC(C)(C)C)CC2)CC1 | nt | ? | ? | nt | -8% | nt
Cc1ccccc1NC(=O)C(=O)NCC(c1ccc2c(c1)OCO2)N1CCN(C)CC1 (centres undefined) | nt | nt | nt | nt | 76% | nt
O=C(c1cnn2c(C(F)(F)F)cc(-c3cccs3)nc12)N1CCCC1 | -6% | -26% | ? | -2% | -14% | 0
CCCCCC(=O)N[C@@H](c1ccccc1)[C@@H](O)C(=O)O[C@H]1C[C@@]2(O)[C@@H](OC(=O)c3ccccc3)C3[C@](C)(C(=O)[C@H](OC(C)=O)C(=C1C)C2(C)C)[C@@H](O)C[C@H]1OC[C@@]31OC(C)=O (some centres undefined) | ? | 0.1µM* | 0.12µM* | 0.0058µM* | 13% | -1
C/C(=N/NC(=O)c1ccccc1)c1ccc(Cl)s1 | nt | nt | nt | nt | -9% | nt
COc1ccc(C(=O)NN(C)c2nc(-c3ccccc3)nnc2C(F)(F)F)cc1 | 14% | 16µM* | ? | 9% | -21% | -5
O=C(NC(=S)Nc1nc(-c2ccccc2)cs1)c1cncc(Br)c1 | ? | -10% | -10% | -7% | 2% | 11
O=C(NCCc1ccccc1)c1ccc2nc(N3CCOCC3)sc2c1 | -2% | ? | -7% | 4% | -4% | 8
CCc1cc(NCC(O)CN2CCCCC2)ncn1 (centres undefined) | nt | nt | nt | nt | 4% | nt
CCOC(=O)c1ccccc1NC(=O)c1cc2sccc2n1C | 6% | -29% | 0% | 11% | 21% | 10
c1ccc(CNc2ncnc3sc4c(c23)CCC4)nc1 | -1% | 15µM* | ? | -5% | 245% | 8
COc1ccc(/C=C/C(=O)C2(C)CCCCC2)cc1 | nt | nt | nt | nt | -5% | nt
COCCN1CCNc2nc(COc3ccc(Cl)cc3OC)n(Cc3ccccc3)c2C1=O | nt | nt | nt | nt | 21% | nt
Cc1ccc(S(=O)(=O)N2CCOCC2)cc1NC(=O)CSc1ccc(Cl)cc1 | 6% | ? | ? | 4% | -7% | -9
CCc1nc2c(OCc3ccc(C(F)(F)F)cc3)cccn2c1N(C)C(=O)c1ccc(C)cc1 | ? | 23µM* | 23µM* | ? | ? | -76*
Cc1ccc(O)c(C(=O)c2cc(C#N)c(=O)n(Cc3ccccc3)c2)c1 | -7% | 9.2µM* | 16µM* | ? | -15% | 4
Cc1ccc(C)c(N2CCN(CCCNC(=O)c3nnc(Cc4ccc(F)cc4Cl)o3)CC2)c1 | nt | 4.6µM* | 2.6µM* | nt | -18% | nt
Cc1ccc(C)c(N2CCN(S(=O)(=O)c3c(C)[nH]c(C)c3C(=O)N3CCCCC3)CC2)c1 | -15% | ? | ? | -14% | -10% | -9
COc1ccc(C(=O)NCCN2CCC(n3c(=O)[nH]c4ccccc43)CC2)cc1F | -8% | -28% | -25% | 0% | ? | nt
SMILES | HT1080-NT tox | TDP1 cell noCPT | TDP1 cell CPT | HT1080 IDH1KD tx | 12-LOX inh | IL1B secr inh
COc1cc(OC)c2cc(C(=O)N/N=C/c3cccc(OC)c3O)[nH]c2c1 | ? | 6.5µM* | 15µM* | 9.2µM* | -2% | 114
OC[C@@H]1CN(C2CCSCC2)C[C@H]1c1nc(-c2cccnc2)no1 | nt | nt | nt | nt | 27% | nt
CCOc1ccc(S(=O)(=O)N2CCCC(C(=O)N3CCN(c4ccccc4)CC3)C2)cc1 (centres undefined) | -4% | 21µM* | 16µM* | 0% | 170% | -13
CC1CCN(C(=O)Cn2c(=O)n(CCCCCC(=O)NCc3ccccc3Cl)c(=O)c3sccc32)CC1 | nt | 10µM* | ? | nt | 2% | nt
C=CCN1C(=O)/C(=C2\SC(N3CCOCC3)=NC2=O)c2cc(Br)ccc21 | 15% | ? | 23µM* | 8% | -13% | 16
Cc1ccc(N2C(=O)CC(Sc3ccccc3C(=O)O)C2=O)cc1 (centres undefined) | 2% | 15µM* | 7.3µM* | -1% | 0% | 0
NC(=O)CC(NC(=O)c1ccc(Br)cc1)c1ccc(N2CCN(c3ccccn3)CC2)c([N+](=O)[O-])c1 (centres undefined) | 1% | 21µM* | 23µM* | 1% | -24% | -17
Cc1nc(Nc2nc3ccccc3o2)nc(C)c1C | -26% | -69% | -20% | -30% | -1% | ?
CCOC(=O)N1CCN(C(=O)Cn2nc(C)n3nc(-c4ccc(OC)cc4)cc3c2=O)CC1 | 6% | ? | ? | 16% | -27% | 4
COc1ccc(S(=O)(=O)Nc2ccc(Cc3ccncc3)cc2)cc1C | ? | ? | 13µM* | -13% | nt | ?
Cc1cnc(C2CCN(S(C)(=O)=O)C2)n1C(C)C (centres undefined) | nt | nt | nt | nt | 36% | nt
